From PubChem BioAssay (NCI)
The panel holds about 83,000 compounds, 20% with a hit somewhere; the sample as a whole holds those more often.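 Assay: single dose, 48 h. Readout: percent growth (0 = no net growth; negative = cell death). Active: <10.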 The source made the active and inactive calls.

What was measured:
Experiment in all cases: NCI-60 one-dose screen, 48 h (100 = growth as untreated, 0 = no growth, -100 = all killed)
Conditions in all cases: 10 µM unless noted
NCI-H23 lung = test system: NCI-H23 lung
NCI-H226 lung = test system: NCI-H226 lung
NCI-H322M lung = test system: NCI-H322M lung
HOP-62 NSCLC = test system: HOP-62 NSCLC
HOP-92 NSCLC = test system: HOP-92 NSCLC
NCI-H522 lung = test system: NCI-H522 lung
A549/ATCC NSCLC = test system: A549/ATCC NSCLC
786-0 renal = test system: 786-0 renal
COLO 205 colon = test system: COLO 205 colon
NCI-H460 lung = test system: NCI-H460 lung

Measured: growth

N#CSCC1CC(O)(c2ccccc2)CC(c2ccc(F)cc2)O1 (configuration not stated)
active: NCI-H226 lung -7.79% | HOP-62 NSCLC -36.8% | NCI-H522 lung -57% | 786-0 renal 0.242%
inactive: NCI-H23 lung 20.5% | NCI-H322M lung 50.9% | HOP-92 NSCLC 29.6% | A549/ATCC NSCLC 27.8% | COLO 205 colon 16.6%

COC12C=C/C(=C(/C(=O)OCc3ccncn3)C(=O)CCCCCCCCC3(OC)C=C/C(=C(/C(=O)OCc4ccncn4)C(=O)CCCCCCCC1)O3)O2
inactive: HOP-62 NSCLC 23%
active: NCI-H23 lung -37.2% | NCI-H226 lung -71.8% | NCI-H322M lung -76.5% | HOP-92 NSCLC -53.6% | NCI-H522 lung -13.1% | A549/ATCC NSCLC 6.41% | 786-0 renal -71.2% | COLO 205 colon 3.33%

CCOC(=O)C1=C(c2ccccc2)N=C2SC=C(c3ccc(Cl)cc3)N2C1c1ccc(Br)cc1 (configuration not stated)
inactive: NCI-H23 lung 69.8% | NCI-H226 lung 76.6% | NCI-H322M lung 90.9% | HOP-62 NSCLC 90.7% | HOP-92 NSCLC 56.1% | NCI-H522 lung 69.3% | A549/ATCC NSCLC 84.5% | 786-0 renal 80.6% | COLO 205 colon 83.1%

COc1cccc(CNc2ccc3ncnc(Nc4ccc(F)c(Cl)c4)c3c2)c1
inactive: NCI-H23 lung 69.6% | NCI-H226 lung 71.4% | NCI-H322M lung 34.1% | HOP-62 NSCLC 82.5% | HOP-92 NSCLC 76.8% | NCI-H522 lung 18.6% | A549/ATCC NSCLC 53.1% | 786-0 renal 71.2% | COLO 205 colon 91.3%

COc1cc2c(cc1OCCCN1CCN(CCCOc3cc4c(cc3OC)C(=O)N3CC(F)(F)C[C@H]3C=N4)CC1)N=C[C@@H]1CC(F)(F)CN1C2=O
inactive: NCI-H23 lung 54% | NCI-H226 lung 95.5% | NCI-H322M lung 97.9% | HOP-62 NSCLC 97.4% | HOP-92 NSCLC 10.8% | A549/ATCC NSCLC 94.4% | 786-0 renal 86.2% | COLO 205 colon 43.1%
active: NCI-H522 lung -14.3%

Nc1ncnc2c1C(c1ccccc1)c1ccc3ccccc3c1O2 (configuration not stated)
inactive: NCI-H23 lung 77.5% | NCI-H226 lung 77.6% | NCI-H322M lung 88% | HOP-62 NSCLC 68.5% | HOP-92 NSCLC 45.1% | NCI-H522 lung 53.8% | A549/ATCC NSCLC 86% | 786-0 renal 89.7% | COLO 205 colon 92.8%

CCC(C)N(CCNc1cc(OC)cc2cccnc12)CC(C)C (configuration not stated)
inactive: NCI-H23 lung 86.5% | NCI-H226 lung 92.7% | NCI-H322M lung 95.2% | HOP-62 NSCLC 107% | NCI-H522 lung 82.8% | A549/ATCC NSCLC 102% | 786-0 renal 117% | COLO 205 colon 96.6%

O=C1Nc2ccccc2/C1=C/c1nc2ccccc2c(=O)[nH]1
inactive: NCI-H23 lung 75.8% | NCI-H226 lung 94.5% | NCI-H322M lung 101% | HOP-62 NSCLC 76.3% | NCI-H460 lung 95.1% | NCI-H522 lung 94.1% | A549/ATCC NSCLC 100% | 786-0 renal 104% | COLO 205 colon 117%

Clc1ccc2c(NC3CCC(N4CCOCC4)CC3)ccnc2c1 (configuration not stated)
inactive: NCI-H23 lung 62.2% | NCI-H226 lung 68.9% | NCI-H322M lung 101% | HOP-62 NSCLC 66.7% | HOP-92 NSCLC 48.7% | NCI-H522 lung 80.8% | A549/ATCC NSCLC 74.5% | 786-0 renal 70.6% | COLO 205 colon 81.4%

CCOC(=O)c1c(NC(=O)c2ccc(Cl)cc2)sc2c(CN(C)C)c(O)ccc12
inactive: NCI-H23 lung 88% | NCI-H226 lung 96.1% | HOP-62 NSCLC 84.6% | NCI-H460 lung 71.3% | NCI-H522 lung 76.5% | A549/ATCC NSCLC 69.6% | 786-0 renal 69.8%
active: HOP-92 NSCLC 1.75% | COLO 205 colon 5.48%

CCO/C=N/C1=C(C#N)C(c2ccc(Cl)cc2)c2sc3c(F)cccc3c2O1 (configuration not stated)
active: NCI-H522 lung -6.96%
inactive: NCI-H23 lung 76.2% | NCI-H226 lung 88.6% | HOP-62 NSCLC 58.4% | NCI-H460 lung 25.6% | HOP-92 NSCLC 77.1% | A549/ATCC NSCLC 53.4% | 786-0 renal 71.5% | COLO 205 colon 95.7%

c1ccc(Cn2cc3c(c2)-c2oncc2CC3)cc1
active: NCI-H460 lung 8.32%
inactive: NCI-H23 lung 46.6% | NCI-H226 lung 53% | HOP-62 NSCLC 21.1% | HOP-92 NSCLC 65.4% | NCI-H522 lung 21.3% | A549/ATCC NSCLC 23.2% | 786-0 renal 37.1% | COLO 205 colon 15.9%

CCCCCCCCCCC(CN(CC)CC)C(O)c1ccccc1 (configuration not stated)
inactive: NCI-H23 lung 38% | NCI-H226 lung 15.4% | HOP-62 NSCLC 53.4% | NCI-H460 lung 21.7% | A549/ATCC NSCLC 54.7% | 786-0 renal 49.1%
active: HOP-92 NSCLC -1.6% | NCI-H522 lung -14.4% | COLO 205 colon -42.6%

Clc1cccc(Nc2ncnc3ccc(-c4cnc5[nH]ccc5c4)cc23)c1
active: 786-0 renal -19.6%
inactive: NCI-H23 lung 84.4% | NCI-H226 lung 80% | HOP-62 NSCLC 86.9% | NCI-H460 lung 78.3% | HOP-92 NSCLC 94.5% | NCI-H522 lung 33.9% | A549/ATCC NSCLC 50.1% | COLO 205 colon 83.4%

O=C(Nc1ccc(Oc2cccc(Cl)c2)c(Cl)c1)c1cccnc1
inactive: NCI-H23 lung 47.9% | NCI-H226 lung 54.3% | HOP-62 NSCLC 38% | NCI-H460 lung 22.2% | HOP-92 NSCLC 61.3% | NCI-H522 lung 27.3% | A549/ATCC NSCLC 36.8% | 786-0 renal 39.2% | COLO 205 colon 15.4%

O=C(/C=C/c1cccc(Cl)c1)c1ccc(Nc2nc(Nc3ccc(F)cc3)nc(Nc3ccc(Cl)cc3)n2)cc1
inactive: NCI-H23 lung 97.9% | NCI-H226 lung 118% | HOP-62 NSCLC 91.9% | NCI-H460 lung 143% | HOP-92 NSCLC 72.9% | NCI-H522 lung 102% | A549/ATCC NSCLC 87.1% | 786-0 renal 99.1% | COLO 205 colon 108%

CCOC(=O)c1ccc2c(c1)nc(-c1ccccc1)n2C1CCCCC1
inactive: NCI-H23 lung 90.3% | NCI-H226 lung 120% | HOP-62 NSCLC 65% | NCI-H460 lung 107% | HOP-92 NSCLC 91.7% | NCI-H522 lung 73.6% | A549/ATCC NSCLC 68.3% | 786-0 renal 88.5% | COLO 205 colon 76.3%

N#Cc1nc(-c2ccc(F)cc2)oc1S(=O)(=O)N1CCOCC1
active: NCI-H522 lung -33.8% | COLO 205 colon -36.4%
inactive: NCI-H23 lung 70.3% | NCI-H226 lung 81.7% | HOP-62 NSCLC 101% | NCI-H460 lung 107% | HOP-92 NSCLC 94.6% | A549/ATCC NSCLC 107% | 786-0 renal 87.6%

Cc1ccc(-c2nc(N3CCCNCC3)c3oc(-c4ccccc4)nc3n2)cc1
active: NCI-H23 lung 9.93% | HOP-62 NSCLC -55.3% | HOP-92 NSCLC -27.1% | NCI-H522 lung -74.6% | A549/ATCC NSCLC -87.8% | 786-0 renal -89.8% | COLO 205 colon -80.9%
inactive: NCI-H226 lung 93.1%

Oc1c(Br)cc(Br)c2ccc(Cn3cc(-c4ccccc4C(F)(F)F)nn3)nc12
inactive: NCI-H23 lung 106% | NCI-H226 lung 98.6% | HOP-62 NSCLC 103% | HOP-92 NSCLC 88.8% | NCI-H522 lung 24.6% | A549/ATCC NSCLC 99.6% | 786-0 renal 105% | COLO 205 colon 95.7%

CCCCNC(=O)Oc1ccc(/C(=C(/C)Cc2ccc(OC)cc2)c2ccc(OCCN3CCCC3)cc2)cc1
inactive: NCI-H23 lung 85.9% | NCI-H226 lung 94.7% | HOP-62 NSCLC 79.1% | NCI-H460 lung 17.7% | HOP-92 NSCLC 49% | NCI-H522 lung 55.5% | A549/ATCC NSCLC 48.7% | 786-0 renal 59.8%
active: COLO 205 colon -57.4%

COc1cc2cc(NCc3cccc(Cl)c3)nc(C)c2cc1OC
inactive: NCI-H23 lung 22.6% | NCI-H226 lung 35.8% | HOP-62 NSCLC 51.4% | NCI-H460 lung 22.7% | HOP-92 NSCLC 57.8% | NCI-H522 lung 18.3% | A549/ATCC NSCLC 41.3% | 786-0 renal 39.9% | COLO 205 colon 31.6%

CS(=O)(=O)Nc1cncc(-c2ccc3ncnc(Nc4cncc(Cl)c4)c3c2)c1
inactive: NCI-H23 lung 80% | NCI-H226 lung 80.8% | HOP-62 NSCLC 73.4% | NCI-H460 lung 103% | HOP-92 NSCLC 31.5% | NCI-H522 lung 50.2% | A549/ATCC NSCLC 81.7% | 786-0 renal 82.3% | COLO 205 colon 93.8%

Cc1ccccc1/C=C/C(=O)c1cccc(OCCCOc2cccc(C(=O)/C=C/c3ccccc3C)c2)c1
inactive: NCI-H23 lung 88.5% [3 µM] | NCI-H226 lung 88.9% [3 µM] | HOP-62 NSCLC 114% [3 µM] | NCI-H460 lung 99.8% [3 µM] | HOP-92 NSCLC 85.9% [3 µM] | NCI-H522 lung 80.5% [3 µM] | A549/ATCC NSCLC 86% [3 µM] | 786-0 renal 103% [3 µM] | COLO 205 colon 110% [3 µM]

CCCNc1nc2ccccc2c2c1S(=O)(=O)c1ccc(Cl)cc1C2=O
inactive: NCI-H23 lung 24.7% | NCI-H226 lung 34.7% | A549/ATCC NSCLC 19.6% | 786-0 renal 13.9%
active: HOP-62 NSCLC 9.66% | NCI-H460 lung 5.29% | HOP-92 NSCLC -27.2% | NCI-H522 lung -81.3%

NNc1nc(-c2cccnc2)nc2c1sc(=S)n2-c1ccccc1
inactive: NCI-H23 lung 102% | NCI-H226 lung 105% | HOP-62 NSCLC 69.1% | NCI-H460 lung 107% | HOP-92 NSCLC 84.9% | NCI-H522 lung 58.7% | A549/ATCC NSCLC 87.7% | 786-0 renal 89.7% | COLO 205 colon 98.4%

COC(=O)[C@]12CCC(C)(C)C[C@H]1[C@H]1/C(=N/OCCc3nn[nH]n3)C[C@@H]3[C@@]4(C)CC[C@H](OC(C)=O)C(C)(C)[C@@H]4CC[C@@]3(C)[C@]1(C)CC2
active: NCI-H460 lung 9.64%
inactive: NCI-H23 lung 28.4% | NCI-H226 lung 33.3% | HOP-62 NSCLC 34% | HOP-92 NSCLC 49.9% | NCI-H522 lung 38.3% | A549/ATCC NSCLC 36.8% | 786-0 renal 51.9% | COLO 205 colon 41.4%

Nc1cc(C(=O)NC[C@H]2CN(c3ccc(N4CCC(C(=O)O)CC4)cc3)C(=O)O2)ccc1Cl
inactive: NCI-H23 lung 95.1% | NCI-H226 lung 100% | HOP-62 NSCLC 99% | NCI-H460 lung 103% | HOP-92 NSCLC 98.4% | NCI-H522 lung 92% | A549/ATCC NSCLC 98.5% | 786-0 renal 101% | COLO 205 colon 104%

O=C(N/N=C/c1c(Cl)cccc1Cl)c1cccnc1Nc1cccc(C(F)(F)F)c1
active: NCI-H522 lung 1.47%
inactive: NCI-H23 lung 44.3% | NCI-H226 lung 18.4% | HOP-62 NSCLC 40.2% | NCI-H460 lung 15% | HOP-92 NSCLC 14.7% | A549/ATCC NSCLC 51% | 786-0 renal 42.6% | COLO 205 colon 15.1%
